Sampled rows, rich in hits. Any-hit rate of the full collection: about 1.5%.
GLD-1 RNA inh: GLD-1-TGE RNA interaction inhibition (C. elegans). Q17339. purified GLD-1 + fluorescein TGE RNA, fluorescence polarization. inhibition, % at 5.96 µM. hit rate 0.44% among 320,000. AID 2280;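 active = percent inhibition above a per-plate cutoff, the plate mean of test compounds plus 3 SD, cut at about 30% in these data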;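 also: 0% = DMSO wells with GLD-1 and probe and 100% = wells lacking GLD-1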
MEX-5 binding: C. elegans MEX-5 TCR-2 RNA binding activity; Q9XUB2; MEX-5/FITC-TCR2 RNA binding, fluorescence polarization; stronger effect = lower value; activity score (negative = inhibition of binding), % at 10 µM; hit rate 0.38% among 300,000; AID 1832;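 active = inhibition past about -25% in most replicates, and total fluorescence under double the plate's negative control median, limit read from the data; inconclusive = replicates evenly split on the limit, or fluorescence at least double controls; inactive = too little inhibition in most replicates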;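 also: 0% = DMSO and -100% = 5 µM competing unlabeled TCR2 RNA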
Target sequence (Q9XUB2 whole entry, looked up): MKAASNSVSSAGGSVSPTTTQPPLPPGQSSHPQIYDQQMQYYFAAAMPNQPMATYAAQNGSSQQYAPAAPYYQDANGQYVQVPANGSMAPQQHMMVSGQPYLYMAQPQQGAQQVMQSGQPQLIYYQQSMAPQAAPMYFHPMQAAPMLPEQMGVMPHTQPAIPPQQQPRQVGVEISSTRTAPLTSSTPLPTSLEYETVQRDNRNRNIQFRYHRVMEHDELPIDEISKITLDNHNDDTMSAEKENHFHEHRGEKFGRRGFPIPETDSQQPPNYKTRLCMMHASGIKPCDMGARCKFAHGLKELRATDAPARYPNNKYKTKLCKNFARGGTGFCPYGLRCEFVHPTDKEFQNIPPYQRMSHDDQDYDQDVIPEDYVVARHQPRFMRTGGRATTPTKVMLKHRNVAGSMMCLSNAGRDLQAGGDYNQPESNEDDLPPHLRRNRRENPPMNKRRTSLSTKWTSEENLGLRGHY
Bcl-xL primary: blocks human Bcl-xL binding to Bim BH3 peptide; Q07817; GST-Bcl-xL / FITC-Bim BH3 peptide fluorescence polarization; inhibition, % at 10.9 µM; hit rate 0.7% among 320,000; AID 2129;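 active = inhibition above the mean of all tested compounds plus 3 SD, cutoff set per campaign, cut at about 30% in these data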;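 also: 0% = DMSO wells and 100% = unlabeled Bim-BH3 peptide competitor; inhibitors lower millipolarization by displacing the labeled peptide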
Target sequence (Q07817 whole entry, looked up): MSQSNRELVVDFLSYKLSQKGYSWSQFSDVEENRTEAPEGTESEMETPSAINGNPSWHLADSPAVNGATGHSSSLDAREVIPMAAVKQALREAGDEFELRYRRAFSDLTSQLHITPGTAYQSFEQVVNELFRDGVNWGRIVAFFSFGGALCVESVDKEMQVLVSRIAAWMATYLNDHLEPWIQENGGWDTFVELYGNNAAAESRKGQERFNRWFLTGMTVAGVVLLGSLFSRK
MCL1 BIM primary: disrupts human MCL1 binding to BIM-BH3 peptide; Q07820; GST-MCL1 / FITC-Bim-BH3 fluorescence polarization; inhibition, % at 10.9 µM; hit rate 0.68% among 320,000; AID 2057;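 active = inhibition above the mean inhibition of all tested compounds plus 3 SD, set per campaign, cut at about 40% in these data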;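 also: 0% = DMSO wells and 100% = unlabeled Bim-BH3 peptide control; higher means more loss of mP so more displacement of Bim peptide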
E coli Lon inh: E. coli protease La inhibition | hit rate 0.42% among 360,000 | AID 602123 | P0A9M0 | inhibition, % at 7.94 µM | purified E. coli Lon protease, fluorescence polarization; in the data active = inhibition above about 13%, passing the limit was not always enough;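 also: 0% = enzyme with probe and DMSO and 100% = no enzyme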
EBV gp42 block: blocks Epstein-Barr virus glycoprotein 42 binding; Q1HVG2; Fluorescence polarization binding assay, mP read-out; inhibition, % (tested at 21.74 µM); hit rate 0.42% among 220,000; AID 1085; in the data active = inhibition above about 50%
E coli Lon conf: E. coli Lon inhibition confirmation | purified E. coli Lon, fluorescence polarization | shares compounds with E coli Lon inh | hit rate 31% among 1,400 | inhibition, % at 7.94 µM; in the data active = inhibition above about 16%;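 also: 0% = enzyme with probe and DMSO and 100% = no enzyme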
The depositor's hits bear a star; ? = inconclusive; / = not tested or not shown; + = active, no number.

SMILES	GLD-1 RNA inh	MEX-5 binding	Bcl-xL primary	MCL1 BIM primary	E coli Lon inh	EBV gp42 block	E coli Lon conf
CN1CCN(c2ccccc2NC(=O)c2ccc3c(c2)OCCO3)CC1	-5.8	-0.1	-2.2	-1.0	15.8*	/	2.7
CCC1(O)C(=O)OCc2c1cc1n(c2=O)Cc2cc3cc(O)ccc3nc2-1 (centres undefined)	/	/	/	/	+	/	+
COc1cc(/C=N/NC(=S)Nc2cccc(C(=O)O)c2)ccc1O	4.1	-11.6	8.6	3.3	-4.3	5.2	/
O=S(=O)(NCCN1CCOCC1)c1ccc(Cl)c(Cl)c1	6.5	-0.6	5.2	3.0	16.4*	/	-1.4
Cc1ccsc1C(=O)N1CCN(c2ncc(C(F)(F)F)cc2Cl)CC1	2.9	1.6	1.9	5.1	22.8*	/	-6.2
COc1cccc(C2=CC(=O)CC(C)(C)C2=O)c1	/	/	/	/	11.8*	/	-13.2
CC(C)(C)c1ccc(C(=O)N/C(=C\c2cccc([N+](=O)[O-])c2)C(=O)Nc2cccc(C(=O)O)c2)cc1	2.6	1.6	6.4	9.6	-4.2	/	/
Cc1noc(-c2ccccc2)c1NC(=O)Nc1ccc2nc([C@H]3C[C@H](O)[C@@H](CO)O3)[nH]c2c1	/	/	/	/	16.6*	/	1.7
COCCn1c(N)c(N(Cc2ccccc2)C(=O)C2=COCCO2)c(=O)[nH]c1=O	22.4	-6.3	2.8	-13.2	29.1*	/	6.2
COc1ccc(C2=NOC(C(=O)Nc3ccc4c(c3)OCO4)C2)cc1OC (centres undefined)	8.4	-0.7	3.7	-3.7	-0.7	2.0	/
CCCCN(CC)CCCNC(=O)c1ccc2c(c1)N(CC)C(=O)c1ccccc1S2(=O)=O	3.3	1.7	1.3	1.0	-2.8	/	/
Cn1nc(C(=O)NCc2ccccc2Cl)c2c1-c1ccccc1S(=O)(=O)C2	5.8	-0.1	3.2	3.2	-6.5	/	/
CC(=O)Nc1ccc(NC(=O)C(C)OC(=O)c2ccc(S(=O)(=O)N3CCCCC3)cc2)cc1 (centres undefined)	0.7	/	/	/	67.1*	/	4.8
O=C(COC(=O)c1ccc(F)c(S(=O)(=O)N2CCOCC2)c1)NCc1ccc(Cl)cc1	1.5	/	/	/	0.5	/	/
O=[N+]([O-])c1cc(-c2ccc(/C=N/c3nc4ccccn4c3-c3ccco3)o2)ccc1Cl	26.3	-0.2	24.5	30.4	27.4*	9.5	12.5
CCNC(=O)C1(C)CCCN(Cc2csc3ccccc23)C1 (centres undefined)	/	/	/	/	-4.1	/	/
CCOC(=O)C1=CCN(S(=O)(=O)c2ccccc2[N+](=O)[O-])C1c1ccc(C)cc1 (centres undefined)	/	/	/	/	2.0	/	/
COc1ccc(C2CC(=O)C(C=NCC(C)C)=C(O)C2)cc1 (centres undefined)	/	1.5	/	/	-14.9	/	/
O=C(Cc1ccc(Cl)cc1)Nc1ccc(S(=O)(=O)Nc2ncccn2)cc1	-5.7	1.0	4.8	7.4	4.1	/	/
COc1ccc(NS(=O)(=O)c2ccc(OC)c(N(C)S(=O)(=O)c3ccc(Cl)cc3)c2)cc1	3.6	0.7	0.5	2.2	3.0	-1.5	/
COc1ccccc1-n1c(SCC(=O)NC2CCS(=O)(=O)C2)nc2ccccc2c1=O (centres undefined)	9.2	/	-3.0	-3.0	18.7*	/	2.1
O=C(OCc1ccccc1)N1CCC2CC1c1ccc(N3CCN(Cc4ccc5c(c4)OCO5)CC3)cc12 (centres undefined)	/	/	/	/	1.7	/	/
CCN1CCN(C(=O)NC2CCCCC2)CC1	4.5	2.5	5.4	-2.0	45.1*	/	-0.4
COc1cccc(NC(=O)N(CCN(C)C)C(C)c2cccnc2)c1 (centres undefined)	4.8	-0.1	2.4	1.1	-2.7	-18.7	/
O=C(CNC(=O)c1ccc(-c2ccccc2)cc1)Nc1ccc(S(=O)(=O)Nc2ncccn2)cc1	8.0	0.1	2.7	-2.3	30.1*	-7.2	42.7*
SMILES	GLD-1 RNA inh	MEX-5 binding	Bcl-xL primary	MCL1 BIM primary	E coli Lon inh	EBV gp42 block	E coli Lon conf
CCN1CC=C2C(C#N)=C(N)C(C#N)(C#N)C(CCc3ccccc3)C2C1 (centres undefined)	109.5*	/	155.3*	182.8*	26.6*	81.1*	20.6*
CC(=O)c1cc2c(s1)-c1cc(F)ccc1OC2	9.1	-3.8	10.3	15.1	4.2	19.1	/
COC(=O)c1c(C)[nH]c(C(=O)OCc2csc(CC(=O)Nc3ccccc3C)n2)c1C	-2.5	/	/	/	-10.2	/	/
CCOc1ccc(N=Nc2c(=O)[nH]n3c(=O)c4c([nH]c23)CCCC4)cc1	-3.0	?	15.5	10.7	-74.7	-12.2	/
O=C(CN1C(=O)NC(c2ccccc2)(c2ccccc2)C1=O)NC1CCCCC1	-3.8	/	-0.4	-2.3	-0.9	/	/
Nc1cccc2c(O)cc(S(=O)(=O)O)cc12	/	/	/	/	64.8*	/	12.1
CC(C)C(=O)Nc1sc2c(c1C(N)=O)CCN(Cc1ccccc1)C2	0.4	1.9	-3.1	-2.3	-7.9	/	/
Cc1ccc(NS(=O)(=O)c2c(C)[nH]c(C)c2C(=O)N2CCCCC2)cc1Cl	3.2	0.5	1.7	5.2	4.4	/	/
O=C1c2ccccc2-c2n[nH]c3cccc1c23	/	/	/	/	22.6*	/	32.6*
COc1ccc(N=Cc2nc(-c3ccccc3)oc2OC(=O)c2ccccc2)cc1	1.5	-1.5	0.4	-1.6	0.3	-14.8	/
O=C(CSc1ccc(-c2cccc([N+](=O)[O-])c2)nn1)N1CCCCC1	0.9	-1.9	8.3	7.7	1.2	-0.1	/
CC(C)c1nnc(N2C(=O)C(O)=C(C(=O)c3cccs3)C2c2ccccc2)s1 (centres undefined)	/	-65.9*	/	/	34.0*	126.3*	80.3*
O=C(NC12CC3CC(CC(C3)C1)C2)c1cc([N+](=O)[O-])ccc1N1CCOCC1	-4.7	-0.2	-4.5	-12.3	19.4*	-1.5	-7.3
Cc1ccc(C(NC(=O)C2CCN(CCOc3ccccc3)CC2)c2ccccn2)cc1 (centres undefined)	/	/	/	/	15.4*	/	-2.7
CCCCS(=O)(=O)Nc1ccc(N2CCOCC2)c(S(=O)(=O)N2CCOCC2)c1	-3.6	0.8	-1.1	3.4	19.2*	/	4.9
COc1ccc(NC(=O)CNC(c2ccccc2)c2ccccc2)cc1Cl	-2.7	0.8	1.9	-1.3	18.1*	/	-8.2
O=C(Nc1ccc(F)c(Cl)c1)c1cc(C2CCCN(S(=O)(=O)c3cccc4cccnc34)C2)on1 (centres undefined)	/	/	/	/	4.3	/	/
CCCCn1c(NC(C)=O)c(C#N)c2nc3ccccc3nc21	-7.2	0.6	-4.5	-8.2	22.7*	-18.1	-9.3
c1ccc(-c2noc(CN3CCCC(OCc4ccccn4)C3)n2)cc1 (centres undefined)	3.3	2.3	1.1	-0.6	-6.8	-1.3	/
Cc1c(NC(=O)C(C)OC(=O)c2ccc([N+](=O)[O-])cc2Cl)c(=O)n(-c2ccccc2)n1C (centres undefined)	/	/	/	/	-3.7	/	/
CN1CC(=O)N(CC(=O)Nc2ccc3c(c2)CCC3)C1=O	3.4	-1.2	-10.3	-10.4	-7.0	-8.1	/
COCCCN1C(=O)C(CC(=O)NCC2CCCCC2)CC(C(=O)N(C(C)C)C(C)C)=C1C (centres undefined)	/	/	/	/	6.2	/	/
